SW480 rerep – DNA re-replication induction in SW480 cells | SW480 DNA re-replication, Hoechst DNA content imaging, 48 h | Potency, µM (titrated, usually from 46.1 µM), most hits filed as activators | hit rate 1.8% among 340,000 | AID 624297; note: nearly all actives have a fitted effect of over 55% in size
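Image-based DNA-content assay: after two days of treatment, nuclei were labelled with the DNA dye Hoechst and imaged, and hits were compounds raising the count of nuclei showing high fluorescence intensity.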
KB-3-1 cytotox – kills parental KB-3-1 adenocarcinoma cells | KB-3-1 viability, CellTiter-Glo ATP luminescence, 72 h | Potency, µM (top dose mostly 46.1 µM), usual class: cytotoxic | hit rate 1.4% among 400,000; note: nearly all actives have a fitted effect of over 60% in size
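KB-3-1 parental drug-naive adenocarcinoma cells in DMEM/10% FBS, incubated 72 h at 37 C with pin-transferred compounds across a concentration series. Viability by CellTiter-Glo luminescence; concentration-response curves fitted after normalization.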
KB-V1 cytotox – KB-V1 MDR subline cytotoxicity. KB-V1 MDR cells viability, CellTiter-Glo, 72 h. AID 1347076. hit rate 3.4% among 400,000. Potency, µM (top dose mostly 46.1 µM), hits mostly cytotoxic; note: nearly all actives have a fitted effect of over 60% in size
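Cytotoxicity via CellTiter-Glo luminescence after 72 h compound exposure at 37 degrees C. Cells: drug-selected KB-V1 line, DMEM phenol-red free plus 10% FBS. Compounds tested at multiple concentrations; normalized data fitted to concentration-effect curves.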
MCF10A rereplic – induces DNA re-replication in MCF 10a normal breast cells; MCF 10A DNA re-replication, Hoechst nuclear intensity, 48 h; Potency, µM (top dose mostly 46.1 µM), usual class: activators; hit rate 2.9% among 350,000; AID 624296; note: nearly all actives have a fitted effect of over 50% in size
IL-1B inflam inh – inhibitors of inflammasome signaling (IL-1 beta secretion). hit rate 4.7% among 360,000. THP-1 LPS/ATP IL-1B secretion, AlphaLISA, 16 h; hits give low values. activity change, % at 57.5 µM; in the data active = activity change below about -50%; inconclusive = mostly about -30% to -49%
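THP-1 cells pretreated 1 hr with compounds (up to 57.5 uM final), then stimulated with LPS (250 ng/mL final) plus ATP (1.25 mM final); secreted IL-1B measured by AlphaLISA after 16 hr, decreased signal indicating inhibition.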
Each line names hits and unclear results; the compound was inactive in the other large screens. Sampled rows, rich in hits. Any-hit rate of the full collection: about 9.9%. Unless noted, calls come from the whole dose curve; as a rule, active = well fitted curve in the direction sought with a large enough effect; inconclusive = small, poorly fitted or top-dose-only effect, or another doubt; inactive = no such curve, though single readings can be large; an effect the other way counts as inactive or inconclusive.

O=C(O)c1ccc2c(c1)S(=O)(=O)c1cc(N3CCN(c4ncccn4)CC3)ccc1C2=O	KB-3-1 cytotox inconclusive, KB-V1 cytotox inconclusive (no result: SW480 rerep, MCF10A rereplic)
CC(=O)Nc1sc(C)c(C)c1C(=O)OCC(=O)NCc1ccc(Cl)cc1	none
CC(=O)Nc1ccccc1-c1nc2ccccc2n(CC(=O)Nc2ccc(C)c(Cl)c2)c1=O	none (no result: SW480 rerep, MCF10A rereplic, IL-1B inflam inh)
CC1(C(=O)NCc2cccnc2)CCN1C(=O)Cc1cccs1 (centres undefined)	none (no result: SW480 rerep, MCF10A rereplic)
O=C(Nc1ccccc1F)C(=Cc1sc(N2CCOCC2)nc1-c1ccccc1)C(=O)Nc1ccccc1F	SW480 rerep inconclusive, MCF10A rereplic 3.26µM
Cc1cccc(-n2c(O)c(C=NCCCN3CCOCC3)c3ccccc3c2=O)c1	none
Cc1ccc(NC(=O)COC(=O)[C@H](C)NC(N)=O)c(C)c1	none
CC(C)(C)c1ccc(OCCNC(=S)Nc2ccccc2)cc1	SW480 rerep inconclusive, KB-V1 cytotox inconclusive, IL-1B inflam inh -107
COc1cccc(NC(CNS(=O)(=O)c2ccc(Cl)cc2)c2ccccc2)c1 (centres undefined)	KB-3-1 cytotox 18µM (no result: SW480 rerep, MCF10A rereplic, IL-1B inflam inh)
CN(Cc1ccccc1)C(=O)[C@@H]1CCCN1C(=O)[C@@H]1CCCN1C(=O)c1ccccc1	none (no result: SW480 rerep, MCF10A rereplic)
COc1ccc(/C=N/NC(=O)c2cc(=O)[nH]c3ccccc23)cc1OC	none
O=c1[nH]c2cc3c(cc2cc1CN(CCO)S(=O)(=O)c1ccccc1)OCCO3	none
CCCNC(=O)c1ccc(C2SCC(=O)N2Cc2ccccc2)cc1 (centres undefined)	none
CCc1ccc(C2=CC(c3cccc(Br)c3)n3nnnc3N2)cc1 (centres undefined)	none (no result: SW480 rerep, MCF10A rereplic, IL-1B inflam inh)
Cc1cc2c(cc1S(=O)(=O)CCC(=O)N1CCCC(C)C1)OCC(=O)N2 (centres undefined)	KB-V1 cytotox inconclusive (no result: SW480 rerep, MCF10A rereplic, IL-1B inflam inh)
O=C(/C=C/c1cn(CC(O)CN2CCCCCC2)c2ccccc12)c1ccccc1 (centres undefined)	KB-3-1 cytotox inconclusive (no result: SW480 rerep, MCF10A rereplic, IL-1B inflam inh)
NCCNc1ccc([N+](=O)[O-])c(Sc2nc3ccccc3[nH]2)c1	none
C=Cc1ncc(OC)c2c1[nH]c1ccccc12	SW480 rerep inconclusive, KB-3-1 cytotox 5.8µM, MCF10A rereplic inconclusive, IL-1B inflam inh -107
COc1ccc(OCC(=O)OC(C)CN2CCCCC2)cc1 (centres undefined)	none
COC(=O)[C@@]1(C(C)C)N=C(c2cc(OC)c(OC)c(OC)c2)[C@]2(O1)C(=O)N(C)c1ccccc12	none (no result: SW480 rerep, MCF10A rereplic)
COc1ccc(CN(C)C(=O)c2cccc(NC(=O)CC3SC(N4CCCCC4)=NC3=O)c2)c(OC)c1 (centres undefined)	SW480 rerep 6.51µM, KB-3-1 cytotox 16.4µM, MCF10A rereplic inconclusive, IL-1B inflam inh -54.9
Cc1cc(C)c2c(=O)n(CC(=O)NC3CCCC3)sc2n1	KB-3-1 cytotox inconclusive, MCF10A rereplic 21µM
CCCCN1CC(COCc2ccccc2)Oc2cccc(OCCN3C(=O)[C@@H]4[C@H](C3=O)C3C=C[C@H]4C3)c2S1(=O)=O (some centres undefined)	KB-3-1 cytotox inconclusive, KB-V1 cytotox 15µM, MCF10A rereplic inconclusive
O=C(CCN1Cc2ccccc2C1)c1ccc2c(c1)OCCO2	IL-1B inflam inh -90
Cn1c2ccccc2c2ccc3c(c21)C(=O)C=CC3=O	KB-3-1 cytotox inconclusive, KB-V1 cytotox inconclusive, MCF10A rereplic 6.51µM, IL-1B inflam inh inconclusive
Cc1ccc(NC(=O)C2(c3ccccc3)CC2(Cl)Cl)cc1C (centres undefined)	MCF10A rereplic 20.6µM
CCCOc1ccc(CNC(=S)Nc2ccccc2)cc1Cl	SW480 rerep inconclusive, MCF10A rereplic inconclusive, IL-1B inflam inh -79
CCN(CC(=O)NCc1ccc(Cl)cc1)C(=O)C1CCN(S(=O)(=O)c2ccc(OC)c(OC)c2)CC1	none
Cn1ccnc1C(=O)c1ccc(NN)c([N+](=O)[O-])c1	MCF10A rereplic inconclusive, IL-1B inflam inh -217
Cc1ccccc1NC(=O)Cn1cc(C(=O)c2ccco2)c2ccccc21	none (no result: SW480 rerep, MCF10A rereplic, IL-1B inflam inh)
N/C(=N\N=C/c1ccc(Br)cc1)N/N=C\c1ccc(Br)cc1	KB-V1 cytotox inconclusive, IL-1B inflam inh -64.1
Cc1csc(NC(=O)CCn2c(=O)sc3ccccc32)n1	KB-V1 cytotox 23µM, MCF10A rereplic inconclusive
COc1ccc2nc(SCCOC(=O)Nc3ccc(Cl)cc3)nc(C)c2c1	KB-3-1 cytotox inconclusive, KB-V1 cytotox 15µM, MCF10A rereplic inconclusive
O=[N+]([O-])c1ccc2nc(/C=C/c3ccc(Cl)cc3)[nH]c2c1	KB-V1 cytotox inconclusive, IL-1B inflam inh -93.9
CC(C)(C)c1ccc(C(=O)N2CC(=O)Nc3ccc(F)cc3C2c2ccc(F)cc2)cc1 (centres undefined)	KB-3-1 cytotox 18µM, KB-V1 cytotox inconclusive (no result: SW480 rerep, MCF10A rereplic, IL-1B inflam inh)
Cc1ccc(/C=C/C(=O)NN2CCN(C)CC2)cc1	none
C=CC[C@H](CC(=O)N(CCO)Cc1ccccc1)C(=O)N[C@H](COC(=O)[C@@H](CC=C)CC(=O)OC(C)(C)C)Cc1c[nH]c2ccccc12	MCF10A rereplic inconclusive, IL-1B inflam inh -65
CCN(CC(=O)Nc1c(F)cccc1F)C(=O)c1cccnc1Sc1ccccc1	SW480 rerep inconclusive
COc1ccc(C(=O)N/N=C/c2ccc(OC)c(CSc3ccccn3)c2)cc1	IL-1B inflam inh inconclusive
COc1ccc(/C=N/NC(=O)c2cccc(Br)c2)cc1CSc1ccccn1	SW480 rerep inconclusive, KB-3-1 cytotox inconclusive, KB-V1 cytotox 12µM, MCF10A rereplic 15µM
CN1CCN(c2ncnc3c2ncn3[C@H]2CN(Cc3ccc(F)cc3)C[C@@H](CO)O2)CC1	none (no result: SW480 rerep, MCF10A rereplic)
COc1cccc(N(C(=O)CCl)C(C(=O)NCCc2ccccc2)c2cccs2)c1 (centres undefined)	SW480 rerep inconclusive, KB-3-1 cytotox inconclusive, KB-V1 cytotox inconclusive, MCF10A rereplic 16µM, IL-1B inflam inh inconclusive
O=[N+]([O-])c1ccc(O)c(/C=N/Nc2ccccn2)c1	SW480 rerep 1.3µM, KB-3-1 cytotox inconclusive, MCF10A rereplic inconclusive, IL-1B inflam inh -101.0
COc1ccc(Cl)cc1N(CC(=O)NCCSCc1ccccc1)S(C)(=O)=O	none
CC(C)c1ccccc1OCC(O)CN1CCN(S(=O)(=O)c2ccc([N+](=O)[O-])cc2)CC1 (centres undefined)	KB-3-1 cytotox 6.5µM, KB-V1 cytotox inconclusive, IL-1B inflam inh -83
Cc1cc(-c2nc3cccnc3s2)ccc1NS(=O)(=O)c1ccc2c(c1)OCCO2	SW480 rerep inconclusive, MCF10A rereplic 5.2µM
Cc1ccc(CNCc2cc3c(C(C)(C)C)nn(-c4ccccc4)c3[nH]c2=O)cc1	SW480 rerep inconclusive, KB-V1 cytotox 23µM, MCF10A rereplic inconclusive, IL-1B inflam inh -85
O=S(=O)(c1ccc(F)cc1)N1CCC2(CC1)OCCN2S(=O)(=O)c1cccs1	MCF10A rereplic inconclusive
COc1cc(/C=C/C(=O)OCC(=O)NCCc2ccc(S(N)(=O)=O)cc2)ccc1OCC#N	SW480 rerep 2.6µM, MCF10A rereplic inconclusive
CCCCCc1ccc(C2=NNC(=O)CC2)cc1	KB-3-1 cytotox inconclusive
COc1ccc(C)cc1S(=O)(=O)N1CCN(C(=O)c2ncoc2-c2ccc(C)cc2)CC1	MCF10A rereplic inconclusive, IL-1B inflam inh -53.3
O=C(Nc1ccc(OC(F)(F)F)cc1)C1CCN(S(=O)(=O)c2ccc3[nH]c(=O)ccc3c2)CC1	none (no result: SW480 rerep, MCF10A rereplic, IL-1B inflam inh)
c1ccc(CN2CCN(c3nc(-c4ccccn4)nc4ccccc34)CC2)cc1	none
